Measurements: article PMC4336329 (PLoS ONE, 2015)
Out of some 310,000 compounds screened, about 14,000 (4.5%) showed an effect of 50% or more. Effects have a minus sign here. Shown is part of a subset that was picked to be rich in strong results.

Target: human ether-à-go-go-related gene (hERG) potassium channel (human, UniProt Q12809)
Assay: primary screen, population patch clamp on CHO cells stably expressing hERG; higher = less effect of the substance
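Further: peak tail current of the secondary pulse compared with the same well before compound.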

human ether-à-go-go-related gene (hERG) potassium channel, sequence (Q12809 whole entry, looked up): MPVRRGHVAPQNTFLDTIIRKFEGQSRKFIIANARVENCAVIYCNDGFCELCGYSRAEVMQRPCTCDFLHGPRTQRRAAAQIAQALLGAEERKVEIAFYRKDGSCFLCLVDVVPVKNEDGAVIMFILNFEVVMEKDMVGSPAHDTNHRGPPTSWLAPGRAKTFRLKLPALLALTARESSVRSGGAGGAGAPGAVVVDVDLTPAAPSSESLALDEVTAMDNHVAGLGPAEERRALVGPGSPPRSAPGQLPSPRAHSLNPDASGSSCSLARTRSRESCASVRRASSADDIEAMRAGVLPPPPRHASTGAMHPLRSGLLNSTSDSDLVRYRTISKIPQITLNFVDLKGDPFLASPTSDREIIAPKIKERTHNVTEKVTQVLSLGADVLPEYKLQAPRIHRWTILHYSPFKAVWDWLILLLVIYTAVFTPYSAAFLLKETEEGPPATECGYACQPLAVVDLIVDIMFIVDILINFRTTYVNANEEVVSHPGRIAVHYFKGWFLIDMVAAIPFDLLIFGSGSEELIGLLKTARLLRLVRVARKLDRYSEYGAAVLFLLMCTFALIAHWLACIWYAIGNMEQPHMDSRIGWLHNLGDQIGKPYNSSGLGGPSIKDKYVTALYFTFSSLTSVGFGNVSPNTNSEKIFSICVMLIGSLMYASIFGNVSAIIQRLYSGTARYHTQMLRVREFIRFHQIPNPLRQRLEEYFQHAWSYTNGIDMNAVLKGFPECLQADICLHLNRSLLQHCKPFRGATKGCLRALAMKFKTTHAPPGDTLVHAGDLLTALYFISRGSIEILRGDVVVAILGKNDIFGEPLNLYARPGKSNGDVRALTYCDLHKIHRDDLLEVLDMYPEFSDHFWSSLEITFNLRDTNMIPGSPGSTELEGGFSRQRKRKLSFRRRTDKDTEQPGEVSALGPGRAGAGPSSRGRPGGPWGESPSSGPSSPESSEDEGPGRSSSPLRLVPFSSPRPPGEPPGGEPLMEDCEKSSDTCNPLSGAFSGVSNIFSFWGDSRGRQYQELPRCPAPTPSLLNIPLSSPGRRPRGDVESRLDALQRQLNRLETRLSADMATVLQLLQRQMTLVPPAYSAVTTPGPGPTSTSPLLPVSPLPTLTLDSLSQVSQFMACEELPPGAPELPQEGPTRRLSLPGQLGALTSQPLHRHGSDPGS

Structure (SMILES) | hERG current change (%, negative = inhibition) at 10uM [%]
O=C(CN1CCN(Cc2ccccc2)CC1)Nc1cccc(Cl)c1 | -60.7
CC(=O)Nc1ccc(S(=O)(=O)N2CCSC2C(=O)O)cc1 (stereo not drawn) | 0.312
COc1ccc(CN(C2CCCC2)S(=O)(=O)c2ccc(-n3cnnn3)cc2)cc1 | -43.8
Fc1ccccc1CN1CCN(c2ncccn2)CC1 | 5.66
COc1ccc(C2=NC(=O)/C(=C\c3cc(OC)c(OC)c(OC)c3)O2)cc1 | 8.26
COc1ccc(C(=O)NC2CC3CCCC(C2)N3Cc2ccccc2)c(OC)c1 (stereo not drawn) | -26.5
COc1ccc(OCc2cc(C(=O)N3CCC(OC)CC3)no2)c2ccccc12 | 14.4
CCCCCCSc1cc(-c2nc3cnccn3c2NCc2ccccc2)ccc1OC.O=C(O)C(F)(F)F | 0.374
COCC(=O)N1CCCC(C(=O)c2ccc(C(F)(F)F)cc2)C1 (stereo not drawn) | -0.113
O=C(c1cccn2c(=O)c3cc(Br)ccc3nc12)N1CCC2(CC1)OCCO2 | -37
NC(=O)c1ncc(C(F)(F)F)cc1Oc1ccc(C(F)(F)F)cc1 | 24.9
CC(C)Nc1nc(NNc2nc(Cl)nc(NC(C)(C)C)n2)nc(NC(C)C)n1 | 10.1
Cc1nc(N=Nc2ccc(O)cc2)n[nH]1 | 7.01
COc1ccc(S(=O)(=O)NCCOc2ccccc2)cc1F | 8.52
CC(=O)c1cccc(NC(=O)c2ccco2)c1 | 7.09
CCOc1ccccc1N1CC(C(=O)NNC(=O)c2cc(OC)c(OC)c(OC)c2)CC1=O (stereo not drawn) | 9
Cc1cccc2c(CC(=O)Nc3ccccc3)noc12 | -0.38
Cc1ccc(C(=O)NCCN2CCNC2=O)cc1 | 12.9
CC1=C(C)CC(C(=O)Nc2cccc(Cl)c2)C(C(=O)O)C1 (stereo not drawn) | 9.8
COc1ccc(C(=O)NC2CCCN(Cc3ccc(Cl)cc3)C2)c(OC)c1 (stereo not drawn) | -79.5
COc1ccc(OC2C(=O)N(Cc3ccc4c(c3)OCO4)C2c2sccc2C)cc1 (stereo not drawn) | -5.31

Structure (SMILES) | hERG current change (%, negative = inhibition) at 10uM [%]
COc1ccc(NC(=O)COc2ccccc2F)cc1S(=O)(=O)N1CCCCC1 | 6.02
CC(C)(CO)NCc1c(OCc2ccc(Cl)cc2)ccc2ccccc12.Cl | -75.6
CCc1nnc(NC(=O)c2sc3nc4c(cc3c2N)CCCCCC4)s1 | 4.75
COc1ccc(-c2cc3c(=O)n(CC(=O)NCCCc4ccccc4)ncn3n2)cc1 | 7.35
COc1cc(NC(=O)c2ccc(-c3ccc(Br)cc3)o2)ccc1NC(=O)C(C)C | -26.1
O=[N+]([O-])c1ccccc1NC1CCN(Cc2ccccc2)CC1 | -64.4
O=C(CN1C(=O)CSc2ccccc21)NC1CCCC1 | 0.766
C/C(=C\c1ccccc1)CN1CCN(Cc2ccc(C)o2)C(CCO)C1 (stereo not drawn) | -13.4
Nc1ccccc1Nc1ccccc1 | -13.6
O=C(Nc1ccc(CN2CCOCC2)cc1)c1cc(Cl)ccc1Cl | 0.807
CC(=O)Nc1ccc(NC(=O)C2CC(=O)N(c3cccc(C)c3C)C2)cc1 (stereo not drawn) | 9.48
CCOc1ccc(N2C(=O)CC(NCCc3c[nH]c4ccccc34)C2=O)cc1 (stereo not drawn) | 1.45
COCC(=O)Nc1ccc(S(=O)(=O)Nc2ccccn2)cc1 | 17.8
O=C(c1oc(=O)c2ccccc2c1-c1ccccc1)N1CCN(C2CCCCC2)CC1 | -61.6
CCCN(CCC)CCCNc1ccc2nnc(-c3ccc(F)cc3)n2n1 | -55.9
COc1ccccc1CN1CC(C(=O)N2CCN(c3ccc(F)cc3)CC2)CC1=O (stereo not drawn) | -43
CCN(CC)CCCNC(=O)c1nn(-c2cccc(OC)c2)c(=O)c2ccccc12 | -70.6
O=C(/C=C/c1cccc([N+](=O)[O-])c1)NCCc1ccc(F)cc1 | -21.8
Br.COc1ccccc1NS(=O)(=O)c1cc(N2Cc3ccccc3C2=N)ccc1N1CCOCC1 | -73.3
CC1CC(C)CN(Cc2nc(N)nc(Nc3ccc4ccccc4c3)n2)C1 (stereo not drawn) | -79
CCN1CSC(=S)N(Cc2ccccc2)C1 | 12.2

Structure (SMILES) | hERG current change (%, negative = inhibition) at 10uM [%]
CCCCc1nnc(NC(=O)C2CCN(c3ncnc4sc(C)c(C)c34)CC2)s1 | 16.6
COC(=O)c1ccc(CN2CCCC(C(=O)c3ccccc3OC)C2)cc1 (stereo not drawn) | -43.1
COc1ccc(C(=O)C23CN4CN(CN(C4)C2)C3)cc1 | 4.01
Cc1ccc(NC(=S)N(CCCN2CCC(C)CC2)Cc2ccco2)cc1C | -70.3
CCCCn1c(=O)[nH]c(=O)c2c1nc(COc1ccc(C#N)cc1)n2CCC | -57.2
N/C(=N\OC(=O)/C=C/c1ccccc1)c1ccccc1 | 3.82
COc1cc(/C=N/Nc2cccc(C)c2)ccc1OC(=O)c1ccco1 | 23.4
Cc1n[nH]c(C)c1S(=O)(=O)NCCc1ccc(Cl)cc1 | 5
CCN(C(=O)COC(=O)c1ccccc1NC(=O)c1ccco1)C1CCS(=O)(=O)C1 (stereo not drawn) | -72.1
Cc1cc(CN2CCC(n3nccc3NC(=O)c3ccccc3C)CC2)n[nH]1 | -38
C=CCn1c(SCc2nc3c(c(=O)[nH]c(=O)n3CCCC)n2CCC)nnc1-c1ccccc1 | -60.5
CCOCCCNC(=O)c1cc2c(=O)n3cccc(C)c3nc2s1 | 12.6
O=C(c1cccs1)N(Cc1ccc(Cl)cc1)C1CCS(=O)(=O)C1 (stereo not drawn) | -41.9
CN1CCN(C(=O)c2ccc3c(c2)N(Cc2ccccc2F)C(=O)c2ccccc2S3=O)CC1 (stereo not drawn) | 5.05
Cc1cccc(-n2c(-c3ccccc3)c[nH]c2=S)c1C | 14.6
O=C(c1oc(=O)c2ccccc2c1-c1ccccc1)N1CCC(O)CC1 | -11.6
CC12CN3CC(C)(CN(C1)C31CCOCC1)C2=O | 11.4
CC(C)CCN1CCN(Cc2nc(-c3ccccc3)cs2)CC1CCO (stereo not drawn) | -62.7
CCCCN(C(=O)c1ccc2c(c1)OCCO2)c1c(N)n(CC(C)C)c(=O)[nH]c1=O | -11.7
Cc1ccc(NS(=O)(=O)c2ccc(-c3csc(C)n3)s2)c(C)c1 | 16
Cc1cccc(C(=O)NC(=S)N2CCN(C(=S)NC(=O)c3cccc(C)c3)CC2)c1 | -0.873

Structure (SMILES) | hERG current change (%, negative = inhibition) at 10uM [%]
CN1CCN(Cc2nc3ccccc3n2C)CC1 | -0.083
Cc1sc2ncn(CC(=O)NCCCC(=O)N3CCN(c4ccccc4F)CC3)c(=O)c2c1C | -20.9
CCNc1nc(SCC(=O)Nc2ccc(Cl)c(Cl)c2)nc(N(C)C)n1 | 14.8
C=C(C)Cn1c(N(CCO)Cc2ccccc2)nc2c1c(=O)[nH]c(=O)n2C | -2.53
c1ccc(CSc2nnc3ccc(-c4ccncc4)nn23)cc1 | -58.3
O=C(CCCn1c(SCc2cc(=O)n3ccccc3n2)nc2ccccc2c1=O)NCC1CCCO1 (stereo not drawn) | -1.72
Cc1c[n+]([O-])n(-c2ccc(C(=O)O)cc2)n1 | 0.473
O=C(C(=O)N1CCOCC1)c1cn(Cc2ccc(F)cc2)c2ccccc12 | -32
Cc1ccc(C(=O)N2CCN(S(=O)(=O)c3ccc(C)cc3)CC2)cc1 | -20.1
Cc1ccccc1Nc1nc(N)nc(COC(=O)C2CCCCC2)n1 | 8.35
CCC(C)N1C(=O)CCC1C(=O)N1CCN(c2ccc(F)cc2)CC1 (stereo not drawn) | -28.3
CCC(C)NC(=O)CN1C(=O)NC2(CCOc3ccccc32)C1=O (stereo not drawn) | -9.56
COc1cccc(NC(=S)N(CCCN2CCC(C)CC2)Cc2cccs2)c1 | -59.2
Cc1ccc(S(=O)(=O)N(C)CC(=O)Nc2ccncc2)cc1 | -8.2
O=C1c2ccccc2C(=O)N1n1cccc1 | 8.7
CCn1c(COc2ccc(=O)n(-c3ccccc3)n2)nnc1SCc1ccccc1 | -48.2
CCC(=NC1CCN(Cc2ccccc2)CC1)c1c(O)[nH]c(=O)[nH]c1=O | -52.4
Cc1cc(C)c2c(n1)nn1c(N3CCN(c4ccccc4C)CC3)cc(C)nc21 | 7.78
O=C(CN1CCc2ccccc2C1)NCC(=O)Nc1ccc(F)cc1 | 13.5
COc1ccc(-c2nc3cc(C)ccn3c2NCc2ccc3c(c2)OCO3)cc1 | -67.5
CC(C)(C)NC(=O)CSC(=Nc1ccccc1F)NC#N | -0.709
